PubChem BioAssay
The source made the active and inactive calls.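 The calls were made as follows: active = compound raises insulin release from rat beta cells at 5 mM glucose, no numeric limit stated; inactive = the rest.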 Non-standard residues stand in square brackets, D forms with d. Residues, ends and D or L forms follow the SMILES beside them. pGlu = O=C1CC[C@@H](C(=O)O)N1

test: stimulators of insulin release from INS-1E, primary screen, cell-based, 5 mM glucose, NPC library (AID 1117329); settings: rat INS-1E insulin secretion, at 10 µM, active compounds read high; also: reference of the scale not given here

| Structure (SMILES) | insulin secretion stimulation |
| --- | --- |
| OCCCc1ccccc1 | 3.2% (inactive) |
| CC(C)C(=O)Nc1cccc(C2CN3CCSC3=N2)c1 (centres undefined) | -0.5% (inactive) |
| CCNC(=O)[C@@H]1CCCN1C(=O)[C@H](CCCN=C(N)N)NC(=O)[C@H](CC(C)C)NC(=O)CNC(=O)[C@H](Cc1ccc(O)cc1)NC(=O)[C@H](CO)NC(=O)[C@H](Cc1c[nH]c2ccccc12)NC(=O)[C@H](Cc1cnc[nH]1)NC(=O)[C@@H]1CCC(=O)N1 ([pGlu]HWSYGLRP-NHEt) | -0.8% (inactive) |
| CN1CC(O)c2cc(N=NC(N)=O)c(O)cc21 (centres undefined) | -1.7% (inactive) |
| C[C@@H]1C[C@H]2[C@@H]3CCC4=CC(=O)C=C[C@]4(C)[C@@]3(F)[C@@H](O)C[C@]2(C)[C@@]1(O)C(=O)COC(=O)c1ccncc1 | -1% (inactive) |
| c1ccc2[nH]ccc2c1 | -2.8% (inactive) |
| O=C(O)COc1nn(Cc2ccccc2)c2ccccc12 | -0.7% (inactive) |
| C[C@]12C=CC(=O)C=C1[C@@H](F)C[C@@H]1[C@@H]2[C@@H](O)C[C@@]2(C)[C@H]1CC[C@]2(O)C(=O)CO | 0.8% (inactive) |
| O=S(=O)(O)CC(S)CS (centres undefined) | -3.4% (inactive) |
| CCOC(=O)c1ccc(NC(=O)CN2CCCCC2)cc1 | 3.5% (inactive) |
| CN1[C@@H]2CC[C@H]1CC(NC(=O)n1c(=O)[nH]c3ccccc31)C2 (some centres undefined) | 0.4% (inactive) |
| Cc1cn([C@@H]2O[C@H](CO)[C@@H](O)[C@H]2F)c(=O)[nH]c1=O | 0.3% (inactive) |
| Cc1ccc(O)c2ncccc12 | -2% (inactive) |
| OCc1ccc(Cl)cc1Cl | -2% (inactive) |
